Drawing on PubChem BioAssay (Tox21), this text covers Potency and outcome for 25 compounds.

Unmarked numbers belong to inactive results. Records with an inconclusive call do not appear. The source made the active and inactive calls. Unless noted, calls come from the whole dose curve; as a rule, active = well fitted curve in the direction sought with a large enough effect in the repeat runs; inconclusive = weak or mixed curves; inactive = no such curve, though single readings can be large; an effect the other way counts as inactive or inconclusive.

Experiment [1] in a line: qHTS assay for small molecules that induce genotoxicity in human embryonic kidney cells expressing luciferase-tagged ATAD5 (AID 651632). Note: nearly all actives have a fitted effect of over 15% in size. Note: potency is the fitted concentration of half-maximal effect. The essentials: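 ATAD5-luc HEK293T, 2,000 cells/well; cpd or DMSO pin-transferred; 16 hr, 37C/5% CO2; Amplite 30 min RT; luminescence.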
Experiment [2] can be described thus: qHTS assay for small molecule agonists of the p53 signaling pathway - cell viability (AID 651633; calls by dose curve;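 note: p53RE-bla HCT reporter cells with a stable beta-lactamase p53 reporter; series mostly up to about 83 µM; nearly all actives have a fitted effect of over 30% in size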). The essentials: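 Viability counter-read: CellTiter-Glo luminescence (30 min, room temperature) in the same p53RE-bla plates. These plates had been exposed to compounds for 16 h at 37 C.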
A general note: Quantitative high-throughput screening tests each substance at several concentrations.

Experiment [3] is described as follows: qHTS assay for small molecules that induce genotoxicity in human embryonic kidney cells expressing luciferase-tagged ATAD5 - cell viability (AID 651634; calls by dose curve; note: nearly all actives have a fitted effect of over 25% in size; note: potency is the fitted concentration of half-maximal effect). The essentials:
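Fluorescence from CellTiter-Fluor, reporting protease activity within live cells, served as the viability read-out. HEK293T cells carrying luciferase-tagged ATAD5 had been treated with compound for 15.5 hr at 37C.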

Experiment [4] can be described thus: qHTS assay for small molecule disruptors of the mitochondrial membrane potential - cell viability (AID 720634; calls by dose curve; note: nearly all actives have a fitted effect of over 20% in size; note: potency is the fitted concentration of half-maximal effect). The essentials:
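Cells: HepG2, 2,000/well, attached overnight. Compound 1 hr, 37 C/5% CO2. +m-MPI dye, +CellTiter-Glo 30 min RT. Readout: luminescence (ATP).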

The nature of experiment [5]: qHTS assay for small molecule disruptors of the mitochondrial membrane potential (AID 720635). Note: potency is the fitted concentration of half-maximal effect. The essentials:
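Mitochondrial membrane potential tracked with Mito-MPS dye, red aggregates (ex 540/em 590 nm) against green monomers (ex 490/em 535 nm). Compound treatment 1 hr at 37C, dye 30 min in HepG2.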

Experiment [6] can be described thus: qHTS assay to test for compound auto fluorescence at 590 nm (red) in HepG2 cells (AID 720674). The essentials:
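We screened compounds on adherent HepG2 cells, incubating them for an hour at 37 C in 5% CO2 before reading emission at 590 nm under 540 nm excitation; values reflect equivalence to Rose Bengal sodium fluorescence.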

A short description of experiment [7]: qHTS assay to test for compound auto fluorescence at 535 nm (green) in HepG2 cells (AID 720675).
The nature of experiment [8]: qHTS assay to test for compound auto fluorescence at 460 nm (blue) in HEK293 cells (AID 720678). The essentials: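 Intrinsic compound fluorescence is recorded in live HEK293 cultures after overnight incubation at 37C, 5% CO2, using excitation 405 nm and emission 460 nm. Values are referenced to triamterene.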
Experiment [9] is described as follows: qHTS assay to test for compound auto fluorescence at 590 nm (red) in HEK293 cells (AID 720679). The essentials: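 Red autofluorescence, HEK293 cells: 2,000 cells/well; attach 4-5 hr 37C; add 23 nL cpd or DMSO; incubate o/n 37C 5% CO2; read Ex540/Em590; Rose Bengal sodium reference.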
A short description of experiment [10]: qHTS assay for small molecule agonists of the p53 signaling pathway (AID 651631; calls by dose curve; note: nearly all actives have a fitted effect of over 15% in size). The essentials:
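Stably transfected HCT-116 cells (beta-lactamase behind p53 response elements) get compounds after a 5 h settling period; 16 h later at 37 °C, FRET substrate is loaded and fluorescence read after 2 h.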

On to `CC(C)c1ccc2c(C(C)C)cc(C(C)C)c(S(=O)(=O)O)c2c1`, for which the Potency entry in experiment [1], in experiment [2], in [3], in experiment [4], in [5] and in experiment [8] was “inactive” in each case. The outcome in experiment [6] and in [7] was inactive.
Take `CCCCCCOC(=O)CCC`: the Potency entry in experiment [1], in experiment [2], in [3], in experiment [4], in [5] and in experiment [8] was “inactive” throughout. The outcome in experiment [6], in [7] and in [9] was inactive.
As for `CC1(C)[C@H]2CC[C@]1(C)[C@H](O)C2`, the Potency result in [1], in experiment [2], in experiment [3], in experiment [4], in [5] and in experiment [8] was “inactive” each time. Moreover, the call in experiment [6] and in [7] was inactive.
For `C[C@@H](C1=C(CCN(C)C)Cc2ccccc21)c1ccccn1`, the Potency result in experiment [1], in experiment [2], in experiment [3], in experiment [4], in [5] and in experiment [8] was “inactive” each time. Besides, the result in experiment [6], in experiment [7] and in experiment [9] was inactive.
Consider `Cc1ccccn1`, for which the Potency result in [10], in [2], in experiment [3], in experiment [4] and in experiment [5] was “inactive” in each case. Also, the result in [6], in [7] and in experiment [9] was inactive.
With `CCN(CC)C(C)=O`, the Potency entry in [1], in [2], in experiment [3], in [4], in experiment [5] and in experiment [8] was “inactive” each time. The result in [6] and in experiment [7] was inactive.
Turning to `O=C1c2cccc(O)c2C(=O)c2c(O)cc(CO)cc21`, the Potency result in experiment [1], in experiment [2], in experiment [3], in [4] and in experiment [8] was “inactive” throughout. Besides, the Potency in experiment [5] is 0.864 µM (active). For the same compound, the call in [6], in experiment [7] and in [9] was inactive.
As for `CC(C)(C)c1ccc(OCC2CO2)cc1` (configuration not stated), the Potency result in [1], in [2], in experiment [3], in experiment [4], in [5] and in [8] was “inactive” throughout. Moreover, the outcome in experiment [6], in [7] and in [9] was inactive.
With `Cc1ccc(C(N)=O)cc1N`, the Potency entry in [1], in [2], in experiment [3], in experiment [4], in [5] and in experiment [8] was “inactive” in each case. Moreover, the outcome in experiment [6], in experiment [7] and in [9] was inactive.
With `CCN(CC)CCOc1ccc2c(c1)C(=O)c1cc(OCCN(CC)CC)ccc1-2`, the Potency result in experiment [1], in [2], in experiment [3], in experiment [4], in experiment [5] and in [8] was “inactive” each time. Also, the call in experiment [6], in experiment [7] and in experiment [9] was inactive.
As for `O=C(NS(=O)(=O)/C=C/c1cccs1)c1ccc(F)cc1Br`, the results for the Potency in [1] and in experiment [5] were 1.37 µM (active) and 61.1 µM (active), respectively. The Potency result in experiment [2], in experiment [3], in [4] and in experiment [8] was “inactive” throughout. Further, the outcome in [6], in experiment [7] and in [9] was inactive.
Take `Cc1cccc(OCCOc2cccc(C)c2)c1`: the Potency entry in [10], in [2], in experiment [3] and in experiment [4] was “inactive” in each case. Moreover, the compound was classed as inactive in [6], in [7] and in [9].
Consider `CCCc1ccccc1`, for which the Potency result in [10], in [2], in [3], in [4] and in experiment [8] was “inactive” throughout. Further, the compound was called inactive in experiment [6], in experiment [7] and in experiment [9].
With `CN(C)CC[C@@H](c1ccc(Br)cc1)c1ccccn1`, the Potency entry in experiment [1], in experiment [2], in [3], in [4], in experiment [5] and in [8] was “inactive” throughout. Also, the result in experiment [6], in experiment [7] and in [9] was inactive.
For `Cc1ccccc1N=Nc1ccc(N=Nc2c(O)ccc3ccccc23)c(C)c1`, the Potency result in experiment [1], in [2], in experiment [3], in experiment [4], in experiment [5] and in experiment [8] was “inactive” each time. Also, the result in experiment [6], in experiment [7] and in [9] was inactive.
Turning to `O=C(CC(=O)c1ccccc1)c1ccccc1`, the Potency was 11.7 µM (active) in [1], 36.9 µM (active) in [4] and 11.7 µM (active) in experiment [5]. For the same compound, the Potency entry in experiment [2], in experiment [3] and in experiment [8] was “inactive” each time. The compound was classed as inactive in experiment [6], in experiment [7] and in experiment [9].
Turning to `Cc1ccc(C)o1`, the Potency result in experiment [1], in [2], in [3], in experiment [4], in [5] and in experiment [8] was “inactive” in each case. For the same compound, the compound was called inactive in experiment [6], in experiment [7] and in [9].
Turning to `NC1CCN(c2nc3c(cc2F)c(=O)c(C(=O)O)cn3-c2ccc(F)cc2F)C1` (configuration not stated), the Potency entry in experiment [1], in experiment [2], in experiment [3], in experiment [4], in experiment [5] and in [8] was “inactive” each time. Moreover, the compound was called inactive in experiment [6], in experiment [7] and in experiment [9].
On to `ClC(Cl)(Cl)c1ccc(C(Cl)(Cl)Cl)cc1`, for which the Potency entry in [1], in experiment [2], in [3], in [4] and in experiment [8] was “inactive” each time. The Potency in [5] is 13.5 µM (active). Besides, the call in experiment [6] and in experiment [7] was inactive.
For `CCCOc1ccc2nc(NC(=O)OC)[nH]c2c1`, the results for the Potency in experiment [1] and in [3] were 1.68 µM (active) and 150 nM (active), respectively. Besides, the Potency entry in [2], in experiment [4], in [5] and in experiment [8] was “inactive” each time. Besides, the compound was called inactive in experiment [6] and in experiment [7].
With `CCCCCC(CO)CCC` (configuration not stated), the Potency result in [1], in [2], in experiment [3], in experiment [4], in experiment [5] and in experiment [8] was “inactive” each time. Also, the call in [6], in experiment [7] and in experiment [9] was inactive.
On to `C[C@H](CCC(=O)O)[C@H]1CC[C@H]2[C@@H]3[C@H](O)C[C@@H]4C[C@H](O)CC[C@]4(C)[C@H]3CC[C@]12C`, for which the Potency entry in experiment [10], in [2], in experiment [3] and in experiment [4] was “inactive” throughout. For the same compound, the compound was classed as inactive in experiment [6], in [7] and in experiment [9].
As to `CN(C(=O)CCCOc1ccc2[nH]c(=O)ccc2c1)C1CCCCC1`, the Potency entry in experiment [10], in experiment [2], in experiment [3], in [4] and in experiment [8] was “inactive” each time. Also, the result in experiment [6], in experiment [7] and in [9] was inactive.
With `CCCCOC(O)CC` (configuration not stated), the Potency entry in [1], in [2], in [3], in experiment [4], in experiment [5] and in [8] was “inactive” in each case. The call in experiment [6], in experiment [7] and in experiment [9] was inactive.
`COc1ccccc1OC(=O)Oc1ccccc1OC`: the Potency result in [10], in experiment [2], in experiment [3], in [4], in experiment [5] and in experiment [8] was “inactive” throughout. The call in [6] and in experiment [9] was inactive.
